# The source made the active and inactive calls. The calls were made as follows: active = hit-call score of the fitted dose curve at least 0.9, where 1 is the maximum; inactive = score below 0.9.
# Read-out: Ezrin (EZR), EZR (gene 7430)
# Assay: LTEA_HepaRG_EZR: Life Technologies and Expression Analysis (LTEA) Assay for Ezrin (EZR) using HepaRG (AID 2283491)
# Settings: mRNA level, 48 h; actives raise or lower the signal
# Method in brief: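 Differentiated human HepaRG cells, 48 h after plating, were exposed in serum-free induction medium for 48 hours to eight half-log concentrations up to 100 uM in 0.5% DMSO. EZR mRNA was measured by TaqMan qRT-PCR, normalized to ACTB, GAPDH and POLR2A, and fitted bidirectionally against DMSO.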
# Cytochrome P450 3A7 (Homo sapiens), sequence (P24462 whole entry, looked up): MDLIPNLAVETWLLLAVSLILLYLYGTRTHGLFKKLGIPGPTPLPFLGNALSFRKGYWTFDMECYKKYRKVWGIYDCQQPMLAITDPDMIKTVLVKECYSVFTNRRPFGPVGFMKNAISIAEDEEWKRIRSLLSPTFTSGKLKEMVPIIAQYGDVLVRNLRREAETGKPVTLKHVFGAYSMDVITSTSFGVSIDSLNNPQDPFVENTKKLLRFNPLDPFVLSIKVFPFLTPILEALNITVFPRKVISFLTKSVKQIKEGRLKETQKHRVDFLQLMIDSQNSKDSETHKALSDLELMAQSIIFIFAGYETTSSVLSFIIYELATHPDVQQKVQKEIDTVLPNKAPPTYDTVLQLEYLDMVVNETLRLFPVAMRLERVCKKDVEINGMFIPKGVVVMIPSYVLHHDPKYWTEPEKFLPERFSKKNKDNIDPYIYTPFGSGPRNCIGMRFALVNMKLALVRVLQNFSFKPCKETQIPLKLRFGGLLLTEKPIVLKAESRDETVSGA
SMILES,outcome,AC50
O=C1c2ccccc2C(=O)N1CCc1noc(-c2ccc(CN3CCCCCC3)s2)n1,inactive,
CC(C)(C)c1cc(/C=C2\SC(N)=NC2=O)cc(C(C)(C)C)c1O,inactive,
CCCCOC(=O)c1ccc(O)cc1,inactive,
O=c1c(-c2ccc(O)cc2)coc2cc(O)cc(O)c12,inactive,
O=C(O)c1ccccc1C(=O)OCc1ccccc1,inactive,
CCN(Cc1cccc(S(=O)(=O)O)c1)c1ccc(C(=C2C=CC(=[N+](CC)Cc3cccc(S(=O)(=O)O)c3)C=C2)c2ccccc2S(=O)(=O)[O-])cc1,inactive,
O=CCCCC=O,inactive,
c1ccc2ccccc2c1,inactive,
O=C=NCCCCCCN=C=O,inactive,
CO[C@H]1/C=C/O[C@@]2(C)Oc3c(C)c(O)c4c(O)c(c(/C=N/N5CCN(C)CC5)c(O)c4c3C2=O)NC(=O)/C(C)=C\C=C\[C@H](C)[C@H](O)[C@@H](C)[C@@H](O)[C@@H](C)[C@H](OC(C)=O)[C@@H]1C,inactive,
OC12N=C(c3ccccc3)SC1Cc1cc(Cl)ccc12 (stereo not given),inactive,
Clc1ccccc1C(c1ccccc1)(c1ccccc1)n1ccnc1,inactive,
CCCC(=O)OCCC(C)C,inactive,
CC(=O)N1CCN(c2ccc(OC[C@H]3CO[C@](Cn4ccnc4)(c4ccc(Cl)cc4Cl)O3)cc2)CC1,inactive,
Cc1cn([C@H]2C[C@H](N=[N+]=[N-])[C@@H](CO)O2)c(=O)[nH]c1=O,inactive,
c1ccc(C[n+]2cccc3ccccc32)cc1,,14.7 µM (active)
Cc1oc2c(NC(=O)c3c(Cl)cccc3Cl)cccc2c1C(C)(C)O,inactive,
CC/C(=C(/CC)c1ccc(O)cc1)c1ccc(O)cc1,inactive,
CC(C)(c1cc(Br)c(O)c(Br)c1)c1cc(Br)c(O)c(Br)c1,inactive,

SMILES,outcome,AC50
NCc1cccc(C2CCN(C(=O)c3ccc(C#Cc4ccccc4F)o3)CC2)c1,inactive,
C[C@]12CC[C@@H]3c4ccc(O)cc4CC[C@H]3[C@@H]1CCC2=O,inactive,
O=C(O)Cn1c(=O)n(Cc2ccc(Br)cc2F)c(=O)c2ccc(Cl)cc21,inactive,
CC1=CC(=O)/C(=C(/C)O)C(=O)O1,inactive,
O=C(O)c1ccccc1-n1cc(C(=O)O)c(=O)c2cc(Nc3c(F)cc(F)cc3Cl)c(Cl)cc21,inactive,
CN1C(=O)CC[C@H]1c1cccnc1,inactive,
Oc1ccccc1,inactive,
CN(C)c1ccc(C(=C2C=CC(=[N+](C)C)C=C2)c2ccc(N(C)C)cc2)cc1,,32 µM (active)
O=C(OCCCCCCOC(=O)c1ccccc1)c1ccccc1,inactive,
O=c1ccc2ccccc2o1,inactive,
CCCCOC(=O)CC(CC(=O)OCCCC)(OC(C)=O)C(=O)OCCCC,inactive,
O=C(Nc1ccc(Cl)cc1)Nc1ccc(Cl)c(Cl)c1,inactive,
CC(O)CC(C)(C)O (stereo not given),inactive,
CCCCCCCCOC(=O)c1cc(O)c(O)c(O)c1,inactive,
CC[C@H](NC(=O)c1cc(F)ccc1NS(=O)(=O)c1cccc2cccnc12)c1ccccc1,inactive,
CN(C)C(=O)C1(N2CCCCC2)CCN(CC[C@@]2(c3ccc(Cl)c(Cl)c3)CN(C(=O)c3ccccc3)CCO2)CC1,,60.6 µM (active)
CC1(C)NC(=O)N(c2ccc([N+](=O)[O-])c(C(F)(F)F)c2)C1=O,,93 µM (active)
CCCCCCCCCCCC[N+](C)(C)C,,83.7 µM (active)
Cc1ccc2oc(CN(Cc3ccccc3)C(=O)Nc3c(F)cc(F)cc3F)c(-c3ccc(Cl)cc3)c2c1,inactive,

# Read-out: Cytochrome P450 3A7 (Homo sapiens) (UniProt P24462)
# Assay: LTEA_HepaRG_CYP3A7: Life Technologies and Expression Analysis (LTEA) Assay for CYP3A7 using HepaRG (AID 2283492)
# Settings: mRNA level, 48 h; actives raise or lower the signal
# Method in brief: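 CYP3A7 transcript levels were read by TaqMan qRT-PCR on Fluidigm arrays after 48 h chemical exposure of human HepaRG cells, with housekeeping-gene normalisation. Eight half-log concentrations up to 100 uM in 0.5% DMSO were tested in duplicate.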
SMILES,outcome,AC50
O=C1c2ccccc2C(=O)N1CCc1noc(-c2ccc(CN3CCCCCC3)s2)n1,inactive,
CC(C)(C)c1cc(/C=C2\SC(N)=NC2=O)cc(C(C)(C)C)c1O,,27.6 µM (active)
CCCCOC(=O)c1ccc(O)cc1,inactive,
O=c1c(-c2ccc(O)cc2)coc2cc(O)cc(O)c12,inactive,
O=C(O)c1ccccc1C(=O)OCc1ccccc1,inactive,
CCN(Cc1cccc(S(=O)(=O)O)c1)c1ccc(C(=C2C=CC(=[N+](CC)Cc3cccc(S(=O)(=O)O)c3)C=C2)c2ccccc2S(=O)(=O)[O-])cc1,inactive,
O=CCCCC=O,inactive,
c1ccc2ccccc2c1,inactive,
O=C=NCCCCCCN=C=O,inactive,
OC12N=C(c3ccccc3)SC1Cc1cc(Cl)ccc12 (stereo not given),,59 µM (active)
Clc1ccccc1C(c1ccccc1)(c1ccccc1)n1ccnc1,inactive,
CCCC(=O)OCCC(C)C,inactive,
Cc1cn([C@H]2C[C@H](N=[N+]=[N-])[C@@H](CO)O2)c(=O)[nH]c1=O,inactive,
c1ccc(C[n+]2cccc3ccccc32)cc1,,31.7 µM (active)
Cc1oc2c(NC(=O)c3c(Cl)cccc3Cl)cccc2c1C(C)(C)O,,31.6 µM (active)
CC/C(=C(/CC)c1ccc(O)cc1)c1ccc(O)cc1,inactive,

SMILES,outcome,AC50
CC(C)(c1cc(Br)c(O)c(Br)c1)c1cc(Br)c(O)c(Br)c1,,9.73 µM (active)
NCc1cccc(C2CCN(C(=O)c3ccc(C#Cc4ccccc4F)o3)CC2)c1,,77.7 µM (active)
CC1=CC(=O)/C(=C(/C)O)C(=O)O1,inactive,
O=C(O)c1ccccc1-n1cc(C(=O)O)c(=O)c2cc(Nc3c(F)cc(F)cc3Cl)c(Cl)cc21,,3 µM (active)
CN1C(=O)CC[C@H]1c1cccnc1,inactive,
Oc1ccccc1,inactive,
O=C(OCCCCCCOC(=O)c1ccccc1)c1ccccc1,inactive,
O=c1ccc2ccccc2o1,inactive,
CCCCOC(=O)CC(CC(=O)OCCCC)(OC(C)=O)C(=O)OCCCC,inactive,
CC(O)CC(C)(C)O (stereo not given),inactive,
CCCCCCCCOC(=O)c1cc(O)c(O)c(O)c1,inactive,
CC[C@H](NC(=O)c1cc(F)ccc1NS(=O)(=O)c1cccc2cccnc12)c1ccccc1,inactive,
CN(C)C(=O)C1(N2CCCCC2)CCN(CC[C@@]2(c3ccc(Cl)c(Cl)c3)CN(C(=O)c3ccccc3)CCO2)CC1,,24.7 µM (active)
CC1(C)NC(=O)N(c2ccc([N+](=O)[O-])c(C(F)(F)F)c2)C1=O,inactive,
CCCCCCCCCCCC[N+](C)(C)C,inactive,
Cc1ccc2oc(CN(Cc3ccccc3)C(=O)Nc3c(F)cc(F)cc3F)c(-c3ccc(Cl)cc3)c2c1,,11.1 µM (active)

# From PubChem BioAssay (EPA / NIEHS)
